From PubChem BioAssay (NCATS)
The source made the active and inactive calls. The call rests on the fitted dose curve; in most records, active means well fitted curve in the direction sought with a large enough effect; inactive means no such curve, though single readings can be large or run the other way.

biological target: Alpha-galactosidase (Coffea arabica) (UniProt Q42656); test: Counterscreen for Glucocerebrosidase Inhibitors: qHTS Assay for Coffee Bean alpha-Galactosidase at pH 5.9 (AID 998); conditions: coffee bean alpha-galactosidase enzyme assay; series mostly up to 76.9 µM; activity, negative = inhibition: at the top concentration;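 further: plate controls were uninhibited enzyme for no effect and no-enzyme basal signal for full effect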
Excerpt: NIH Chemical Genomics Center [NCGC]
NIH Molecular Libraries Screening Centers Network [MLSCN]
PI Name: Zheng, Wei [NIH]
Alpha-galactosidase is a homodimeric glycoprotein that hydrolyzes the terminal alpha-galactosyl moieties from glycolipids and glycoproteins. Deficiency of this enzyme results in Fabry Disease with progressive accumulation of globotriaosylceramide and other glycosphingolipids in vascular endothelial cells that causes renal failure, myocardial infarction and stroke, and premature death in patients. It has reported that the improper folding and trafficking of alpha-galactosidase resulted from the genetic mutations may account for a significant numbers of Fabry patients. […] We optimized this coffee bean alpha-galactosidase assay in 1536-well plate format as a counter-screen assay for identifying the selective small molecule inhibitors of other lysosomal enzymes.
NCGC Assay Protocol Summary:
This is a fluorogenic enzyme assay with 4-Methylumbelliferyl alpha-D-galactopyranoside as the substrate and green coffee bean […] (from Sigma-Aldrich) as the enzyme preparation. Upon the hydrolysis of this fluorogenic substrate, the resulting product, […]. 4-Methyllumbelliferone, can be excited at 365 nm and emits at 440 nm which can be detected by a standard fluorescence plate reader. Data were normalized to the controls for basal activity (without enzyme) and 100% activity (with enzyme). In the AC50 values were determined from concentration-response data modeled with the standard Hill equation.
Assay buffer: 50 mM citric acid, 0.005% Tween-20, pH 5.9. (pH 5.9 is an optimal condition for this enzyme assay.)
1536-well assay protocol for the coffee bean alpha-galactosidase:
(1) Add 2 ul/well of enzyme (2 nM final)
(2) Add 23 nL compounds in DMSO solution. The final titration was 0.7 nM to 77 uM.
(3) Add 1 ul of substrate (80 uM final)
(4) Incubate at room temperature for 20 min.
(5) Add 2 ul stop solution (1M NaOH and 1M Glycine mixture, pH 10)
(6) Detect the assay plate in a ViewLux plate reader (PerkinElmer) with Ex=365 nm and Em=440nm.
Keywords: Alpha-galactosidase, Fabry Disease, pharmacological chaperone, chaperone therapy, high throughput screening, alpha-galactosidase inhibitor, MLSMR, MLSCN, NIH Roadmap, qHTS and NCGC

Chain of Alpha-galactosidase (Coffea arabica) (Q42656 whole entry, looked up): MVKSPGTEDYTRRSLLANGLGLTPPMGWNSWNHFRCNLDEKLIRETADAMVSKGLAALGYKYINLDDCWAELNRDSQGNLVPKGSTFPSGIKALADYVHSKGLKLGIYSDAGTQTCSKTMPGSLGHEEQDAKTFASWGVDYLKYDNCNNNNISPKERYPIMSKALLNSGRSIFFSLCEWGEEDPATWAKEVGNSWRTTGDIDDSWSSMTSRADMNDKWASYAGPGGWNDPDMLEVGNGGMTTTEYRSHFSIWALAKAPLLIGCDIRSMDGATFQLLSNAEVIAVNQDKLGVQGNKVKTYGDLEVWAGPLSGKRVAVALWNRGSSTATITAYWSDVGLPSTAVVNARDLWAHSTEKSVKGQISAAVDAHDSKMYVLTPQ

| Structure (SMILES) | activity, negative = inhibition |
| --- | --- |
| C[C@@H](CN(C)C)CN1c2ccccc2CCc2ccccc21 | -4.96% (inactive) |
| Fc1cccc(/C=N\N=C/c2cccc(F)c2)c1 | 0.312% (inactive) |
| C[C@@H]1C[C@@H]2[C@H]3CCC4=CC(=O)C=C[C@]4(C)[C@]3(F)[C@@H](O)C[C@@]2(C)[C@@]1(O)C(=O)CO | 0.909% (inactive) |
| N=C1Sc2ccccc2C2=NCCCN12 | -0.643% (inactive) |
| C=C(C)[C@H]1Cc2c(ccc3c2O[C@H]2COc4cc(OC)c(OC)cc4[C@@H]2C3=O)O1 | -5.24% (inactive) |
| N[C@H](Cc1ccc(F)cc1)C(=O)O | 2.27% (inactive) |
| OCCN1CCN(CC/C=C2\c3ccccc3Sc3ccc(C(F)(F)F)cc32)CC1 | -3.09% (inactive) |
| C[N+]1(C)CCO[C@@](O)(c2ccc(-c3ccc([C@]4(O)C[N+](C)(C)CCO4)cc3)cc2)C1 | 4.14% (inactive) |
| C[C@H](NCCc1ccc(O)cc1)[C@@H](O)c1ccc(O)cc1 | -0.868% (inactive) |
| COc1cccc(OC)c1OCCNC[C@@H]1CSc2ccccc2O1 | -2.31% (inactive) |
| OC[C@@H]1O[C@@H](n2cnc3c(NC4CCCC4)ncnc32)[C@@H](O)[C@H]1O | -0.71% (inactive) |
| NC(=S)c1ccc[n+]([C@@H]2O[C@@H](COP(=O)([O-])OP(=O)(O)OC[C@@H]3O[C@@H](n4cnc5c(N)ncnc54)[C@@H](OP(=O)(O)O)[C@H]3O)[C@@H](O)[C@H]2O)c1 | 0.0178% (inactive) |
| O=C(O)CCCC[C@H]1CCSS1 | -2.03% (inactive) |
| COc1ccccc1NC(=O)Nc1nc(-c2cccnc2)nc2ccccc12 | 2.22% (inactive) |
| C[C@@](N)(C(=O)O)c1ccc(C(=O)O)cc1 | -0.265% (inactive) |
| CN1C(=O)CC[C@@H]1c1cccnc1 | -0.959% (inactive) |
| N=c1ccn2c(n1)O[C@@H]1[C@@H](O)[C@H](CO)O[C@H]12 | 0.942% (inactive) |
| CCCCCCCCCCCCCCCCCC(=O)NC[C@@H](COP(=O)([O-])OCC[N+](C)(C)C)OCC | 3.54% (inactive) |
| COc1cc2nc(N3CCN(C(=O)OCc4ccccc4)[C@H](C(=O)NC(C)(C)C)C3)nc(N)c2cc1OC | 3.29% (inactive) |
| Nc1nc(Cl)nc2c1ncn2[C@@H]1O[C@@H](CO)[C@@H](O)[C@H]1O | 2.07% (inactive) |

| Structure (SMILES) | activity, negative = inhibition |
| --- | --- |
| CO/N=C(\C(=O)N[C@@H]1C(=O)N2C(C(=O)O)=C(CSc3nc(=O)c(O)nn3C)CS[C@@H]12)c1csc(N)n1 | -1.28% (inactive) |
| CNc1ncnc2c1ncn2[C@@H]1O[C@@H](CO)[C@H](O)[C@@H]1O | 3.21% (inactive) |
| CC1(C)CCC(NC(=O)[C@H](N)CCC(=O)O)CC1 | 0.628% (inactive) |
| CCCCCCCCCC(=O)N[C@@H](CN1CCOCC1)[C@@H](O)c1ccccc1 | -5.34% (inactive) |
| C/C=C1\C(=O)C[C@@H]2[C@@H]3CCC4=CC(=O)CC[C@@]4(C)[C@H]3CC[C@@]12C | -0.32% (inactive) |
| O=C(O)/C=C\c1cnc[nH]1 | 1.5% (inactive) |
| C=C[C@H](N)CCC(=O)O | -1.12% (inactive) |
| CCOC(=O)C1=C(C)NC(C)=C(C(=O)OC)[C@H]1c1cccc([N+](=O)[O-])c1 | -5.61% (inactive) |
| COC(=O)c1c(-c2cc(OC)c(OC)c(OC)c2)c2ccc(OCc3ccccn3)cc2c(=O)n1-c1ccc(N)cc1 | -4.67% (inactive) |
| CN1CCc2cc(Cl)c(O)cc2[C@H](c2ccccc2)C1 | -1.05% (inactive) |
| COc1ccccc1OC[C@H](O)CN1CCN(CC(=O)Nc2c(C)cccc2C)CC1 | -0.989% (inactive) |
| C[C@@H](COc1ccc(/C=C\c2ccccc2)cc1)[N+](C)(C)C | -2.09% (inactive) |
| S=C(Nc1ccccc1)Nc1nccs1 | 1.1% (inactive) |
| N[C@H](C(=O)N[C@@H]1C(=O)N2C(C(=O)O)=C(Cl)CS[C@@H]12)c1ccccc1 | 0.0245% (inactive) |
| CC[C@]1(O)C[C@H]2CN(CCc3c([nH]c4ccccc34)[C@](C(=O)OC)(c3cc4c(cc3OC)N(C)[C@@H]3[C@](O)(C(=O)OC)[C@H](OC(C)=O)[C@]5(CC)C=CCN6CC[C@]43[C@@H]65)C2)C1 | -3.35% (inactive) |
| CN(C)c1ccc(/C=C2/C(=O)Nc3ccccc32)cc1 | -11.5% (inactive) |
| CCN1CCC[C@@H]1CNC(=O)c1cc(S(N)(=O)=O)ccc1OC | -1.04% (inactive) |
| CC(C)[C@H]1C(=O)C(C(N)=O)=C(O)[C@]2(O)C(=O)C3=C(O)c4c(O)ccc(N(C)C)c4C[C@H]3C[C@@H]12 | -3.92% (inactive) |
| O=C1CC[C@H](N2C(=O)c3ccccc3C2=O)C(=O)N1 | 0.0926% (inactive) |
| O=S(=O)(NCCNC/C=C\c1ccc(Br)cc1)c1cccc2cnccc12 | -2.21% (inactive) |
